The text below walks through data of PMC7826789 (International Journal of Molecular Sciences, 2021).

Molecules are shown by their SMILES.

Among the test systems are EGFR(G719S); EGFR(L747-T751del,Sins); EGFR(L858R); EGFR(L858R,T790M); EGFR(L861Q); EGFR(S752-I759del); EGFR(T790M); EGFR.
What all share (details): Compound Concentration (nM):1000
Experiment [1] concerns EGFR(L747-E749del, A750P).
Experiment [2] relates to EGFR(L747-S752del, P753S).
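Further: KINOMEscan scanMAX binding as percent activity remaining versus control; lower means stronger binding.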

As to `COC(=O)Nc1nc2ccc(Oc3ccc(NC(=O)Nc4cc(C(F)(F)F)ccc4F)cc3)cc2s1.Cl` [GW693917A], the “Percent Control” value in the experiment on EGFR(G719S) was determined as 83%; in [1], 86%; in experiment [2] it was 95%; with EGFR(L747-T751del,Sins) it was 100%; with EGFR(L858R), 78%; in the experiment with EGFR(L858R,T790M) it was 95%. Also, the “Percent Control” value amounted to 100% in the experiment on EGFR(L861Q), 100% in the experiment with EGFR(S752-I759del), 68% in the experiment on EGFR(T790M) and 90% in the experiment on EGFR.
For the compound `COc1cccc(-n2ncc3c(N/N=C/c4ccncc4)ncnc32)c1` [GW784752X], the “Percent Control” value came out at 59% in the experiment on EGFR(G719S); 96% in experiment [1]; 81% in experiment [2]; 100% in the experiment with EGFR(L747-T751del,Sins); 75% with EGFR(L858R); 96% in the experiment with EGFR(L858R,T790M). The “Percent Control” value in the experiment with EGFR(L861Q) is on record as 77%; with EGFR(S752-I759del), 87%; with EGFR(T790M), 100%; in the experiment on EGFR, 75%.
Turning to `COc1cc(C)c(N(C)C(=O)CN(C)C)cc1Nc1nc(Nc2cccc(F)c2C(N)=O)c2cc[nH]c2n1` [GSK2219385], the “Percent Control” value is reported as 75% in the experiment with EGFR(G719S); 98% in experiment [1]; 100% in experiment [2]; 100% in the experiment on EGFR(L747-T751del,Sins); 89% with EGFR(L858R); 100% with EGFR(L858R,T790M). The “Percent Control” value is 82% with EGFR(L861Q), 100% in the experiment on EGFR(S752-I759del), 56% with EGFR(T790M) and 87% in the experiment on EGFR.
As for `Cl.O=C(O[C@H]1CN[C@H](C#Cc2cc3ncnc(Nc4ccc5c(cnn5Cc5ccccc5)c4)c3s2)C1)N1CCOCC1` [GSK200398A], the “Percent Control” value in the experiment on EGFR(G719S) turned out to be 2%; in experiment [1], 66%; in experiment [2], 20%; in the experiment on EGFR(L747-T751del,Sins), 24%; with EGFR(L858R), 9.2%; in the experiment on EGFR(L858R,T790M), 87%. Moreover, the “Percent Control” value with EGFR(L861Q) was found to be 0.3%; in the experiment on EGFR(S752-I759del), 3.1%; in the experiment on EGFR(T790M), 44%; with EGFR, 25%.
In the case of `CCS(=O)(=O)c1ccc(OC)c(Nc2ncc(-c3cccc(F)c3)o2)c1` [GW621970X], the “Percent Control” value stood at 92% in the experiment with EGFR(G719S); 72% in experiment [1]; 75% in experiment [2]; 84% with EGFR(L747-T751del,Sins); 92% with EGFR(L858R); 100% with EGFR(L858R,T790M). Also, the “Percent Control” value in the experiment on EGFR(L861Q) worked out at 79%; in the experiment with EGFR(S752-I759del), 73%; with EGFR(T790M), 100%; with EGFR, 85%.
With `Cl.c1ccc(Cc2nc3ccc(Nc4ncnc5ccccc45)cc3[nH]2)cc1` [GR269666A], the “Percent Control” value in the experiment with EGFR(G719S) came out at 0.6%; in experiment [1], 41%; in [2] it was 70%; in the experiment on EGFR(L747-T751del,Sins), 37%; with EGFR(L858R), 36%; with EGFR(L858R,T790M) it was 100%. Moreover, the “Percent Control” value in the experiment on EGFR(L861Q) is recorded as 9.8%; in the experiment on EGFR(S752-I759del), 71%; in the experiment on EGFR(T790M), 100%; in the experiment on EGFR it was 5%.
Take `Cc1cc(O)cc(C)c1/C=C/c1cncc(C(N)=O)c1` [GW435821X]: the “Percent Control” value in the experiment on EGFR(G719S) is on record as 67%; in experiment [1], 68%; in experiment [2] it was 87%; in the experiment on EGFR(L747-T751del,Sins), 100%; with EGFR(L858R), 80%; in the experiment on EGFR(L858R,T790M) it was 100%. In addition, the “Percent Control” value is recorded as 71% with EGFR(L861Q), 78% with EGFR(S752-I759del), 94% in the experiment with EGFR(T790M) and 78% with EGFR.
As for `NS(=O)(=O)c1ccc(N/N=C2\C(=O)Nc3ccc(C(=O)NCCc4c[nH]cn4)cc32)cc1` [GW300660X], the “Percent Control” value came to 73% with EGFR(G719S); 100% in experiment [1]; 100% in experiment [2]; 100% with EGFR(L747-T751del,Sins); 100% with EGFR(L858R); 99% in the experiment on EGFR(L858R,T790M). Besides, the “Percent Control” value in the experiment on EGFR(L861Q) is 85%; in the experiment with EGFR(S752-I759del) it was 97%; in the experiment with EGFR(T790M) it was 95%; with EGFR it was 99%.
For the compound `COc1ccc2cc(-c3c(-c4ccncc4)nc(-c4ccc(S(C)(=O)=O)cc4C)n3C)ccc2c1` [SB-633825], the “Percent Control” value with EGFR(G719S) turned out to be 84%; in experiment [1] it was 78%; in experiment [2] it was 70%; in the experiment on EGFR(L747-T751del,Sins), 70%; in the experiment on EGFR(L858R) it was 63%; with EGFR(L858R,T790M), 38%. In addition, the “Percent Control” value was 41% in the experiment with EGFR(L861Q), 93% in the experiment on EGFR(S752-I759del), 40% in the experiment on EGFR(T790M) and 74% with EGFR.
For `CCn1c(-c2nonc2N)nc2c(C#CC(C)(C)O)nc(OCCNC)cc21.Cl` [GSK949675], the “Percent Control” value in the experiment on EGFR(G719S) worked out at 100%; in experiment [1], 92%; in experiment [2], 100%; in the experiment with EGFR(L747-T751del,Sins), 100%; in the experiment on EGFR(L858R), 100%; in the experiment on EGFR(L858R,T790M), 100%. The “Percent Control” value in the experiment with EGFR(L861Q) is listed as 100%; in the experiment on EGFR(S752-I759del), 100%; with EGFR(T790M), 85%; with EGFR, 96%.
Consider `NS(=O)(=O)c1ccc(Nc2ncc(-c3ccccc3)o2)cc1` [GW572399X], for which the “Percent Control” value in the experiment with EGFR(G719S) came to 100%; in experiment [1], 68%; in experiment [2], 100%; with EGFR(L747-T751del,Sins) it was 100%; with EGFR(L858R) it was 88%; in the experiment with EGFR(L858R,T790M), 96%. Moreover, the “Percent Control” value was 100% with EGFR(L861Q), 100% in the experiment on EGFR(S752-I759del), 92% in the experiment with EGFR(T790M) and 88% in the experiment with EGFR.
`CN1CCN(C(=O)c2ccc(NC(=O)Nc3ccc(N(C)c4ccnc(Nc5ccc(CS(C)(=O)=O)cc5)n4)cc3)cc2)CC1.Cl` [GW830263A]: the “Percent Control” value in the experiment on EGFR(G719S) turned out to be 100%; in experiment [1], 99%; in experiment [2], 78%; in the experiment with EGFR(L747-T751del,Sins) it was 100%; in the experiment with EGFR(L858R) it was 92%; with EGFR(L858R,T790M), 55%. For the same compound, the “Percent Control” value with EGFR(L861Q) was determined as 92%; in the experiment on EGFR(S752-I759del), 100%; in the experiment with EGFR(T790M), 54%; in the experiment with EGFR, 100%.
On to `NS(=O)(=O)c1ccc(N/N=C2\C(=O)Nc3ccc(C(=O)NCc4ccncc4)cc32)cc1` [GW300657X], for which the “Percent Control” value amounted to 97% with EGFR(G719S); 100% in experiment [1]; 90% in experiment [2]; 81% with EGFR(L747-T751del,Sins); 94% in the experiment with EGFR(L858R); 100% in the experiment on EGFR(L858R,T790M). Also, the “Percent Control” value was determined as 91% with EGFR(L861Q), 98% with EGFR(S752-I759del), 100% with EGFR(T790M) and 93% in the experiment on EGFR.
For `COc1cc(C=NNc2ncnc3c2cnn3-c2ccccc2)ccc1O` [GW513184X], the “Percent Control” value with EGFR(G719S) worked out at 44%; in experiment [1], 46%; in experiment [2], 33%; with EGFR(L747-T751del,Sins), 64%; in the experiment with EGFR(L858R), 96%; with EGFR(L858R,T790M), 76%. For the same compound, the “Percent Control” value in the experiment with EGFR(L861Q) is on record as 62%; in the experiment with EGFR(S752-I759del), 64%; in the experiment with EGFR(T790M), 82%; with EGFR it was 100%.
On to `O=C(Nc1n[nH]c2nc(-c3ccc(O)cc3)c(Br)cc12)C1CC1` [SB-725317], for which the “Percent Control” value in the experiment with EGFR(G719S) worked out at 100%; in experiment [1], 76%; in experiment [2], 99%; in the experiment on EGFR(L747-T751del,Sins) it was 100%; with EGFR(L858R), 96%; in the experiment on EGFR(L858R,T790M), 100%. Further, the “Percent Control” value was 100% in the experiment with EGFR(L861Q), 82% with EGFR(S752-I759del), 96% in the experiment with EGFR(T790M) and 100% with EGFR.
Regarding `CCc1ccc(Oc2nccc(-c3c(-c4ccc(F)cc4)ncn3C3CCNCC3)n2)cc1` [SB-242719], the “Percent Control” value with EGFR(G719S) is given as 61%; in experiment [1], 48%; in experiment [2], 91%; in the experiment with EGFR(L747-T751del,Sins) it was 71%; in the experiment on EGFR(L858R), 49%; with EGFR(L858R,T790M), 73%. In addition, the “Percent Control” value in the experiment with EGFR(L861Q) stood at 58%; in the experiment with EGFR(S752-I759del) it was 85%; in the experiment on EGFR(T790M), 52%; with EGFR, 48%.
As for `COc1ccc2[nH]c3c4[nH]c5ccc(OC)cc5c4c4c(c3c2c1)C(=O)NC4=O` [GW296115X], the “Percent Control” value was 57% with EGFR(G719S); 24% in experiment [1]; 49% in [2]; 44% with EGFR(L747-T751del,Sins); 50% in the experiment on EGFR(L858R); 35% with EGFR(L858R,T790M). The “Percent Control” value came to 71% with EGFR(L861Q), 68% in the experiment with EGFR(S752-I759del), 45% in the experiment on EGFR(T790M) and 51% with EGFR.
In the case of `NS(=O)(=O)c1ccc(N/N=C2\C(=O)Nc3ccc(-c4cnco4)cc32)cc1` [GW276655], the “Percent Control” value with EGFR(G719S) was 76%; in experiment [1], 100%; in [2] it was 100%; with EGFR(L747-T751del,Sins), 89%; with EGFR(L858R) it was 72%; in the experiment with EGFR(L858R,T790M), 66%. In addition, the “Percent Control” value was 79% in the experiment with EGFR(L861Q), 70% with EGFR(S752-I759del), 66% in the experiment with EGFR(T790M) and 87% with EGFR.
`COc1ccc2c(-c3ccnc(Nc4cccc(OC(F)(F)F)c4)n3)cnn2n1` [GW810372X]: the “Percent Control” value is 73% in the experiment with EGFR(G719S); 100% in [1]; 98% in [2]; 100% with EGFR(L747-T751del,Sins); 100% in the experiment with EGFR(L858R); 100% in the experiment on EGFR(L858R,T790M). For the same compound, the “Percent Control” value in the experiment on EGFR(L861Q) came out at 75%; in the experiment on EGFR(S752-I759del), 100%; in the experiment on EGFR(T790M), 82%; in the experiment on EGFR, 100%.
Turning to `CC1=C(C(=O)Nc2ccc3[nH]ncc3c2)C(c2ccc(Cl)c(Cl)c2)CC(=O)N1` (centres unmarked) [GSK299115A], the “Percent Control” value is given as 100% with EGFR(G719S); 100% in experiment [1]; 97% in [2]; 100% in the experiment on EGFR(L747-T751del,Sins); 100% in the experiment with EGFR(L858R); 65% in the experiment on EGFR(L858R,T790M). Also, the “Percent Control” value was 86% with EGFR(L861Q), 89% in the experiment with EGFR(S752-I759del), 77% with EGFR(T790M) and 100% with EGFR.
